From PubChem BioAssay AID1252 (The Scripps Research Institute Molecular Screening Center, 2008)
Some of the results follow.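 The calls were made as follows: active = over 50% activation at some tested dose; inactive = under 50% activation at every tested dose.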

Test: Hsp70 transcriptional activators, dose response, cell-based, HeLa, Hsp70 promoter luciferase, luminescence, triplicate (AID 1252)
Settings: HeLa hsp70.1pr-luc reporter; series mostly up to 99 µM; activation: at the top concentration

activation, inactive:
COc1ccc(CS(=O)/C(Cl)=C(/Cl)C(=O)Nc2ccc(OC)nc2)cc1 (centres undefined) -0.5%, O=C(/C=C/Sc1ncn[nH]1)c1ccc(Cl)cc1 3.8%, COCCn1c(C)cc(C(=O)CSc2nc3ccccc3c(=O)n2C(C)COC)c1C (centres undefined) -0.3%, COc1ccc(NC(=O)/C(Cl)=C(/Cl)S(=O)Cc2ccc(C)cc2)cn1 (centres undefined) 1.6%
